Data as given in PubChem BioAssay (NCATS).
Records with an inconclusive call do not appear. Active and inactive are the calls of the source. Unless noted, calls follow the shape of the dose curve; as a rule, active = well fitted curve in either direction with a large enough effect (not every such curve was filed as active); inconclusive = small, poorly fitted or top-dose-only effect, or another doubt; inactive = flat fitted curve, though single readings scatter.

Tests used:
[1] = molecular target: Lysosomal acid glucosylceramidase (Homo sapiens) (UniProt P04062); test: Glucocerebrosidase-p2 (AID 348; in the data active = potency below about 10 µM; also: potency is read from the fitted curve at half-maximal effect); settings: purified GBA, blue fluorogenic substrate, 40 min
Outline: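 Normal human glucocerebrosidase (0.2 nM) with blue fluorogenic substrate (80 uM final) in citrate/phosphate pH 5.9 with 10mM sodium taurocholate, 0.01% tween-20; 40 min RT, NaOH/glycine stop; fluorescence Ex 365/Em 440; AC50 from a titration from 0.6 nM upwards.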

[2] = AP1 Signaling Pathway (AID 357); settings: ME-180 AP-1-bla reporter, EGF-induced, beta-lactamase ratio, 5 h; at 7.69 µM (top of the series) unless noted;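 also: ME-180 reporter cells stimulated with EGF at its EC50 level; % is scaled to controls: 0 for no effect and ±100 for the full control effect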
Outline: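 Beta-lactamase reporter under AP-1 response element, ME-180 background. Stimulus: EC50 EGF. Compound exposure 5 h, 37 °C. Detection: CCF4, 2.5 h RT, 460/530 nm. Values: AC50 from titration.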

[3] = molecular target: Cytochrome P450 1A2 (Homo sapiens) (UniProt P05177); test: p450-cyp1a2 (AID 410; calls by dose curve; also: potency is read from the fitted curve at half-maximal effect;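 as to activity change, negative = inhibition: -100% = full effect of reference inhibitor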); settings: recombinant CYP1A2, luciferin-ME demethylation, luminescence; series mostly up to 57 µM
Outline: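 20nM CYP1A2, 100uM Luciferin-ME (=Km), 100mM KPO4; cpd 10 min RT; +NADPH regen, 60 min RT; stop/detect 20 min; luminescence. Normalized to furafylline 57 uM = full inhibition.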

[4] = NFAT Signaling Pathway (AID 444); settings: Jurkat NFAT-bla M1, carbachol, beta-lactamase ratio, 5 h; at 7.69 µM (top of the series) unless noted;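 also: carbachol stimulus at about its EC50 of 1 µM final; % is scaled to controls: 0 for no effect and ±100 for the full control effect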
Outline: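 Jurkat cells with NFAT-driven β-lactamase reporter and co-expressed M1 receptor, stimulated with carbachol (final 1 uM, ~EC50), compound titration, 5 h at 37 °C. CCF4 loaded 1 h at RT; 460/530 nm ratio gave %activity and AC50.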

[5] = Stat Signaling Pathway (AID 446); settings: ME-180 SIE beta-lactamase reporter, IL-6 stimulated, 5 h; at 7.69 µM (top of the series) unless noted;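 also: ME-180 cervical cancer cells given 40 pM IL-6 alongside compound; SIE-controlled beta-lactamase reporter measured as 460/530 nm FRET emission ratio; % is scaled to controls: 0 for no effect and ±100 for the full control effect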
Outline: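 FRET read-out (405 nm excitation, 460/530 nm emission) of a beta-lactamase reporter under a STAT-inducible element in ME-180 cervical carcinoma cells. Cells with compound receive 40 pM IL-6 for 5 h. Values are normalised to AC90 stimulation and AC90 JAK-inhibitor controls.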

[6] = molecular target: Glucocorticoid receptor (Homo sapiens) (UniProt P04150); test: GR-EFC Redistribution (AID 451; calls by dose curve; also: potency is read from the fitted curve at half-maximal effect); settings: CHO-K1 GR-EFC translocation, beta-gal luminescence, 2 h
Outline: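 CHO-K1 cells expressing nuclear EA and GR-ED fragments of b-gal; compounds titrated up to 46 uM final, 2 h at 37 C. GR nuclear translocation read as complemented b-gal luminescence after 1 h RT detection.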

[7] = molecular target: Mitogen-activated protein kinase 10 (Mus musculus) (UniProt Q61831); test: JNK3 AlphaScreen Assay (AID 530); settings: JNK3 lysate, c-Jun phosphorylation; series mostly up to 57.1 µM;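 also: kinase came from lysate of stimulated human HepG2 cells; signal reports phosphorylation of biotinylated GST-cJun 1-79 at Ser73 with 10 µM ATP; % is scaled to controls: 0 for no effect and ±100 for the full control effect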
Outline: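 HepG2 lysate (IL-1b/TNFa pre-activated) + biotin-GST-cJun 1-79 + anti-pSer73 cJun; cpd titration, 15 min RT; ATP 10 uM start; Tris pH 7.6, MgCl2, DTT, vanadate; beads in EDTA buffer; AlphaScreen.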

[8] = molecular target: 3',5'-cyclic-AMP phosphodiesterase 4B (Homo sapiens) (UniProt Q07343); test: qHTS Assay for Inhibitors of PDE-IV (AID 607; active = well fitted activation curve with a large enough effect in the main read-out, with a control signal flat, not every such curve was filed as active; also: % of control where 0% means no effect); settings: HEK293 ACTOne CNG channel cells, membrane potential fluorescence; series mostly up to 22.9 µM
Outline: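 Cell-based read-out of cAMP via a modified cyclic nucleotide-gated channel and membrane potential dye (535/590 nm) in HEK293 cells expressing PDE4 endogenously. Compounds tested up to 22.9 uM final; 100 uM RO 20-1724 reference.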

[9] = molecular target: Cytochrome P450 3A4 (Homo sapiens) (UniProt P08684); test: qHTS Assay for Activators of Cytochrome P450 3A4 (AID 885; active = well fitted curve in the direction sought with a large enough effect; an effect the other way counts as inactive or inconclusive; also: nearly all actives have a fitted effect of over 65% in size; also: potency is read from the fitted curve at half-maximal effect); settings: recombinant CYP3A4, Luciferin-PPXE luminescence, 60 min; series mostly up to 57.1 µM
Outline: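 Luminescent readout of luciferin formed from 25 uM Luciferin-PPXE (KM level) by 20 nM CYP3A4 in 200 mM KPO4, with 60 min NADPH-driven reaction at room temperature after 10 min compound exposure. Ketoconazole (57 uM) defined 100% inhibition.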

[10] = qHTS Assay for Lipid Storage Modulators (AID 1519; calls by dose curve); settings: Drosophila S3 cells, BODIPY lipid droplet/cell ratio, laser cytometry, cells loaded with oleic acid; for activity change, negative = inhibition: at 57.5 µM (top of the series)
Outline: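 Cells seeded at 5,000 per well were treated with compounds over a concentration series and loaded with oleic acid (400 uM, as added). Lipid droplet fluorescence (488 nm excitation, 500-530 nm channel) was read by laser-scanning cytometry and normalized to 20 uM Triacsin C.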

[11] = Primary qHTS for small molecule stabilizers of the endoplasmic reticulum resident proteome: Secreted ER Calcium Modulated Protein (SERCaMP) assay (AID 1508630; active = well fitted curve in the direction sought with a large enough effect; an effect the other way counts as inactive or inconclusive; also: % is scaled to controls: 0 for no effect and ±100 for the full control effect); settings: SH-SY5Y GLuc-SERCaMP (Gaussia luciferase released on ER calcium loss) secretion, thapsigargin, luminescence; series mostly up to 38.4 µM
Outline: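 The SH-SY5Y reporter protocol was run at 3 concentrations up to 38.3 uM (primary) or 11 concentrations (follow-up): 16 h compound, 100 nM thapsigargin for 4 h, then extracellular luciferase luminescence.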

[12] = molecular target: Cytochrome P450 3A4 (Homo sapiens) (UniProt P08684); test: qHTS Assay for Inhibitors and Substrates of Cytochrome P450 3A4 (AID 884; active = well fitted curve in the direction sought with a large enough effect; an effect the other way counts as inactive or inconclusive; also: nearly all actives have a fitted effect of over 50% in size; also: potency is read from the fitted curve at half-maximal effect); settings: recombinant CYP3A4, Luciferin-PPXE luminescence; series mostly up to 57.1 µM
Outline: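 Luminescent readout of luciferin produced by CYP3A4 (20 nM) dealkylation of Luciferin-PPXE, 25 uM (its KM). NADPH-driven reaction ran 60 min at RT after 10 min compound preincubation; data scaled to 57 uM ketoconazole as 100% inhibition.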

[13] = qHTS Assay for Identification of Small Molecule Agonists for Hypoxia Response Element Signaling Pathway (AID 914; active = well fitted activation curve with a large enough effect in the signal ratio, with a control signal flat, not every such curve was filed as active; the % refers to the signal ratio; also: % of control where 0% means no effect); settings: ME-180 (cervical carcinoma) HRE-bla reporter, beta-lactamase ratio, CoCl2, 17 h; activation: stronger effect = higher value
Outline: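 A beta-lactamase reporter under hypoxia response element control in ME-180 cells served as the system. Compound titrations plus EC50 CoCl2 ran 17 h at 37 degrees Celsius; AC50 values were fitted from %Activity.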

[14] = molecular target: Cytochrome P450 2D6 (Homo sapiens) (UniProt P10635); test: qHTS Assay for Inhibitors and Substrates of Cytochrome P450 2D6 (AID 891; active = well fitted curve in the direction sought with a large enough effect; an effect the other way counts as inactive or inconclusive; also: potency is read from the fitted curve at half-maximal effect; nearly all actives have a fitted effect of over 60% in size); settings: recombinant CYP2D6, luciferin-ME EGE luminescence; series mostly up to 57.1 µM
Outline: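 Luminescent read-out of luciferin formed by 5 nM human CYP2D6 demethylating 30 uM Luciferin-ME EGE (Km level) over 60 min at room temperature after NADPH regeneration addition. Data normalized to full inhibition by 1.43 uM quinidine.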

[15] = molecular target: Cytochrome P450 2C19 (Homo sapiens) (UniProt P33261); test: qHTS Assay for Inhibitors and Substrates of Cytochrome P450 2C19 (AID 899; active = well fitted curve in the direction sought with a large enough effect; an effect the other way counts as inactive or inconclusive; also: potency is read from the fitted curve at half-maximal effect; nearly all actives have a fitted effect of over 60% in size); settings: recombinant CYP2C19, luciferin-H EGE luminescence; series mostly up to 57.1 µM
Outline: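 5 nM human CYP2C19 with 10uM Luciferin-H EGE (at KM) in 50mM KPO4, compound preincubated 10 min at 37C, then NADPH regeneration for 60 min at 37C. Luciferin read by luminescence after detection reagent; normalized to 57uM ketoconazole as full inhibition.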

[16] = measured here: cell count channel max response
[17] = measured here: lipid channel max response

Glucocorticoid receptor (Homo sapiens), sequence (P04150 whole entry, looked up, the tested form may be a part): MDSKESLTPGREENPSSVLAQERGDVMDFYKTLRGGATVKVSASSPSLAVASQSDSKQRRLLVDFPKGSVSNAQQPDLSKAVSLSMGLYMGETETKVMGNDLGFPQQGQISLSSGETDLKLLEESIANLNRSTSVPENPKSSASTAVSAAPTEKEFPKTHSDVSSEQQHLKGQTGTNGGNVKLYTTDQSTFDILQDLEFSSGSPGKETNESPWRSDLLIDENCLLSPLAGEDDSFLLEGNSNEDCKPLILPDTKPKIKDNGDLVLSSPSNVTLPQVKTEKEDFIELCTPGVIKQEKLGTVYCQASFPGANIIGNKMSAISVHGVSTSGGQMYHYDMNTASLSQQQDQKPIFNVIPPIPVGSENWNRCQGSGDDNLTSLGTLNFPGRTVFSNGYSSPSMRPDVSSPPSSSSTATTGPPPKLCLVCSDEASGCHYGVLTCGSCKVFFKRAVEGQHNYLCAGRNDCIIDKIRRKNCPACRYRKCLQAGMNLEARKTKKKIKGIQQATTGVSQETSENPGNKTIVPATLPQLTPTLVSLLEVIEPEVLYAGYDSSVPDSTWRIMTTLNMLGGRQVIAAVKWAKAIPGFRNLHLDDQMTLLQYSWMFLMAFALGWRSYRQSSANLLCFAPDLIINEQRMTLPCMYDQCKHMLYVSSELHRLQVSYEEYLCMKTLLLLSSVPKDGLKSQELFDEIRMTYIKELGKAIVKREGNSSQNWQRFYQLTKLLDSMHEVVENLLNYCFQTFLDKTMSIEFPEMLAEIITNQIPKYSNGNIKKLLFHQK
Cytochrome P450 1A2 (Homo sapiens), sequence (P05177 whole entry, looked up): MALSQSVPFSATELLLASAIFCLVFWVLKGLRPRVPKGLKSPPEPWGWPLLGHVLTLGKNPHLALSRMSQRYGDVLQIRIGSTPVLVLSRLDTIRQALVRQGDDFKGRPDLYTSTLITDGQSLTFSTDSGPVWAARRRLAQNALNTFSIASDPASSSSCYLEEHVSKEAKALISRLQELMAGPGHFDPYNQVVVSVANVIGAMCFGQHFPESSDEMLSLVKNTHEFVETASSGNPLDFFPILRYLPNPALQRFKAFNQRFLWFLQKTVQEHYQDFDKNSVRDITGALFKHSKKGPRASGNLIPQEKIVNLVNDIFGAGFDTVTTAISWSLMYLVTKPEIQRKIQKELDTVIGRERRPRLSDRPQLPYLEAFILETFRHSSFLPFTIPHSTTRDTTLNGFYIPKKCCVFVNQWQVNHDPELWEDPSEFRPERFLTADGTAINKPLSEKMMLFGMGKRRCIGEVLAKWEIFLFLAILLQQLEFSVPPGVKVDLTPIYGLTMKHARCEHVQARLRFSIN
3',5'-cyclic-AMP phosphodiesterase 4B (Homo sapiens), sequence (Q07343 whole entry, looked up): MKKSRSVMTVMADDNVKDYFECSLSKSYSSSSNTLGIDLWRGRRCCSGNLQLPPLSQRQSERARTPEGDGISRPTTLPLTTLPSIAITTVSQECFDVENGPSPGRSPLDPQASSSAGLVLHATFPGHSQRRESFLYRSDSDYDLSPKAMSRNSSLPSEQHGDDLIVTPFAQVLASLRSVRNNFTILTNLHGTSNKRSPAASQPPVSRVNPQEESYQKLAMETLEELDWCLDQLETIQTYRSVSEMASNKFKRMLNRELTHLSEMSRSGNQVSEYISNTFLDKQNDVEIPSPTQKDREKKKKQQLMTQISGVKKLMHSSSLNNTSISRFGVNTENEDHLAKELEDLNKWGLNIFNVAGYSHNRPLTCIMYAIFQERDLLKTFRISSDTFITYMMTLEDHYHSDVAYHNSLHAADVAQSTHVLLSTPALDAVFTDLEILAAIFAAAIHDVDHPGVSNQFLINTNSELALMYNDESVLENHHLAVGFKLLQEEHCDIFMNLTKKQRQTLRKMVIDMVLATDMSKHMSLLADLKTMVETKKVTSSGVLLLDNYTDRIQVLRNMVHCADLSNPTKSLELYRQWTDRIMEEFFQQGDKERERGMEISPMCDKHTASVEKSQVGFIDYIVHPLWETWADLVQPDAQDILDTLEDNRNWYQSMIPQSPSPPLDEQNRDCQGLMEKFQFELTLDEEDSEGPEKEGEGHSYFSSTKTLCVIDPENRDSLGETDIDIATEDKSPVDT
Lysosomal acid glucosylceramidase (Homo sapiens), sequence (P04062 whole entry, looked up): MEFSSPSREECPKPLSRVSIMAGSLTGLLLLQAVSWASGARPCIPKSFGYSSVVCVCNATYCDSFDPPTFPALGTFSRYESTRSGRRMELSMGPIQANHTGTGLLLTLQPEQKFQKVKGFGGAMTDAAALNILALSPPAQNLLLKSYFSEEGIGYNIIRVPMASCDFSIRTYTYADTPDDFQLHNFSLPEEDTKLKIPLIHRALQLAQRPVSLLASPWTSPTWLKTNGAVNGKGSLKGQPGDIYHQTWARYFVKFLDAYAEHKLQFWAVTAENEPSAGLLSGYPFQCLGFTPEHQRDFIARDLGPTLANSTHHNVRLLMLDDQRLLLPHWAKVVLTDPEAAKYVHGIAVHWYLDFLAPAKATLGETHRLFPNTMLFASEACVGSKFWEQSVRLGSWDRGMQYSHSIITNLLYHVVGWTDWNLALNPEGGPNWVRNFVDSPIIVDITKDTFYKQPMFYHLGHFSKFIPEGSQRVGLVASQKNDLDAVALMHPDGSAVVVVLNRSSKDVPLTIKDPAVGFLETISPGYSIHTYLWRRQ
Cytochrome P450 3A4 (Homo sapiens), sequence (P08684 whole entry, looked up): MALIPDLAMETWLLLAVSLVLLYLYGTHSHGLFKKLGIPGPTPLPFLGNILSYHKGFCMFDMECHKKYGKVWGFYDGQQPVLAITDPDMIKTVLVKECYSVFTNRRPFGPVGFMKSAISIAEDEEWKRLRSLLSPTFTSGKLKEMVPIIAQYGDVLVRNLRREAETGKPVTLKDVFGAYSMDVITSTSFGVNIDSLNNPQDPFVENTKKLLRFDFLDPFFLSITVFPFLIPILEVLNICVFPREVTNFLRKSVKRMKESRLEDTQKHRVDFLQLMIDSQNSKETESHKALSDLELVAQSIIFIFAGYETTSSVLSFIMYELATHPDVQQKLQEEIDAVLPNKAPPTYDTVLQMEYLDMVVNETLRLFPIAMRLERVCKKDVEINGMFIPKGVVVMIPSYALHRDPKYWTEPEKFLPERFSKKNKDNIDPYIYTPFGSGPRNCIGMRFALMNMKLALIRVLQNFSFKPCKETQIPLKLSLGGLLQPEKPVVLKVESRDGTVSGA
Cytochrome P450 2C19 (Homo sapiens), sequence (P33261 whole entry, looked up): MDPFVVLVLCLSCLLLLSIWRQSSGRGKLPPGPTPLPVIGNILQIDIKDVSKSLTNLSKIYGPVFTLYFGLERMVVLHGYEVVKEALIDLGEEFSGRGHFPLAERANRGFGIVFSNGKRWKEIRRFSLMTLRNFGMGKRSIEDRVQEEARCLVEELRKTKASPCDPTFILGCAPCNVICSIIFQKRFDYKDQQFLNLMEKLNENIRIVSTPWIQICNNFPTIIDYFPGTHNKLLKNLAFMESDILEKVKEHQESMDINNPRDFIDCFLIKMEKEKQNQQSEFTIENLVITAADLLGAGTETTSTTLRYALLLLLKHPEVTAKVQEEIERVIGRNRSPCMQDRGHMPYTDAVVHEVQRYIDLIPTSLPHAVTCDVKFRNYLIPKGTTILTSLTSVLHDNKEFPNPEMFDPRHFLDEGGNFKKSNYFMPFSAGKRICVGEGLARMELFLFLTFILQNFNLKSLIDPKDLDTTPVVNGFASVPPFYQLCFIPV
Cytochrome P450 2D6 (Homo sapiens), sequence (P10635 whole entry, looked up): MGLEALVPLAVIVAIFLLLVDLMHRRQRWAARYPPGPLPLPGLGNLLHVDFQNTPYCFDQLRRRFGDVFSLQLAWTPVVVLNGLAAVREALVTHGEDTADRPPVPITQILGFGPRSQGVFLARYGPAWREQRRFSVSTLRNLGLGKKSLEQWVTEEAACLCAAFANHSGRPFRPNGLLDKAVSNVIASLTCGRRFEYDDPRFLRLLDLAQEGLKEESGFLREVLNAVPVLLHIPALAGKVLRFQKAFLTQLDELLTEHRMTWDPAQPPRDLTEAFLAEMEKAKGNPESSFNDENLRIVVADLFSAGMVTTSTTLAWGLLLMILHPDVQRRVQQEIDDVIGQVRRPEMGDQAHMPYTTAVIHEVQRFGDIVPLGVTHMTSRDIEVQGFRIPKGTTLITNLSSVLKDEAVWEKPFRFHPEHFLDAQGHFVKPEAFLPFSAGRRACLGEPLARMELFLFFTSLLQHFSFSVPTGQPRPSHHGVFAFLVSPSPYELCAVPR

Cc1noc(C)c1C(=O)N1CCC2(CCCN(c3ccccc3)C2)CC1
9.27%: max response [10, 17]
8.91%: max response [10, 16]
inactive: Potency [1] > 11.4 µM | activity change, negative = inhibition [2] -12.1% | Potency [3] | activity change, negative = inhibition [4] -9.55% | activity, negative = inhibition [5] -1.28% | Potency [6] > 46 µM | outcome [7] | Potency [8] | Potency [9] | activity change, negative = inhibition [10] -0.946% | Potency [11]

FC(F)(F)c1cc(CN2CCCC3(CCNCC3)C2)cc(C(F)(F)F)c1
inactive: Potency [1] > 11.4 µM | activity change, negative = inhibition [2] 2.64% | Potency [3] | activity change, negative = inhibition [4] -4.7% | activity, negative = inhibition [5] 1.59% | Potency [6] > 46 µM | outcome [7] | Potency [8] | Potency [9] | activity change, negative = inhibition [10] 0.357% | Potency [11]
2.14%: max response [10, 17]
active: Potency [12] 7.94 µM
-0.613%: max response [10, 16]

COC(=O)N1CCC2(CC1)CCN(c1ccccc1)CC2
inactive: Potency [1] > 11.4 µM | activity change, negative = inhibition [2] 8.46% | Potency [3] | activity change, negative = inhibition [4] 7.28% | activity, negative = inhibition [5] 7.52% | Potency [6] > 46 µM | outcome [7] | Potency [8] | Potency [12] | activation [13] 0.0011% | activity change, negative = inhibition [10] 0.493% | Potency [11]
3.31%: max response [10, 16]
7.38%: max response [10, 17]

CS(=O)(=O)N1CCC2(CCN(C(c3ccccc3)c3ccccc3)CC2)CC1
0.776%: max response [10, 17]
active: Potency [9] 12.6 µM | Potency [14] 3.16 µM
-0.926%: max response [10, 16]
inactive: Potency [1] > 11.4 µM | activity change, negative = inhibition [2] -4.08% | Potency [3] | activity change, negative = inhibition [4] -8.24% | activity, negative = inhibition [5] 3.12% | Potency [6] > 46 µM | outcome [7] | Potency [8] | Potency [12] | activity change, negative = inhibition [10] 0.47% | Potency [11]

O=C(c1ccco1)N1CCC2(CC1)CN(c1ccc(-c3ccccc3)cc1)C2
inactive: Potency [1] > 11.4 µM | activity change, negative = inhibition [2] -23.8% | activity change, negative = inhibition [4] -4.82% | activity, negative = inhibition [5] -21.1% | Potency [6] > 46 µM | outcome [7] | Potency [8] | Potency [12] | activity change, negative = inhibition [10] 2.85% | Potency [11]
-15.3%: max response [10, 16]
active: Potency [3] 1 µM | Potency [9] 3.98 µM
-11.7%: max response [10, 17]

O=C(c1ccncc1)N1CCC[C@@]2(CCN(c3ccccn3)C2)C1
14.4%: max response [10, 16]
active: Potency [3] 20 µM | Potency [12] 7.94 µM | Potency [15] 6.31 µM
inactive: Potency [1] > 11.4 µM | activity change, negative = inhibition [2] -20.6% | activity change, negative = inhibition [4] 6.17% | activity, negative = inhibition [5] -0.0595% | Potency [6] > 46 µM | outcome [7] | Potency [8] | Potency [9] | activity change, negative = inhibition [10] 4.35% | Potency [11]
22.3%: max response [10, 17]
